The supplement of paper PMC11732987, “Enantioselective OTUD7B fragment discovery through chemoproteomics screening and high-throughput optimisation” (Communications Chemistry, 2025)

Tests used:
Assay in all cases: log2 ratio of Biotin-Ahx-Ub-VS probe labelling (fragment/DMSO); higher = less target engagement (more negative = stronger competition), active = hit call of the paper (q ≤ 0.05, log2 ratio ≤ -1)
Conditions in all cases: compound concentration: 200 uM; treatment time: 3 h
USP42 = target: T1, USP42 (UniProt Q9H9J4)
T1 sequence (whole entry): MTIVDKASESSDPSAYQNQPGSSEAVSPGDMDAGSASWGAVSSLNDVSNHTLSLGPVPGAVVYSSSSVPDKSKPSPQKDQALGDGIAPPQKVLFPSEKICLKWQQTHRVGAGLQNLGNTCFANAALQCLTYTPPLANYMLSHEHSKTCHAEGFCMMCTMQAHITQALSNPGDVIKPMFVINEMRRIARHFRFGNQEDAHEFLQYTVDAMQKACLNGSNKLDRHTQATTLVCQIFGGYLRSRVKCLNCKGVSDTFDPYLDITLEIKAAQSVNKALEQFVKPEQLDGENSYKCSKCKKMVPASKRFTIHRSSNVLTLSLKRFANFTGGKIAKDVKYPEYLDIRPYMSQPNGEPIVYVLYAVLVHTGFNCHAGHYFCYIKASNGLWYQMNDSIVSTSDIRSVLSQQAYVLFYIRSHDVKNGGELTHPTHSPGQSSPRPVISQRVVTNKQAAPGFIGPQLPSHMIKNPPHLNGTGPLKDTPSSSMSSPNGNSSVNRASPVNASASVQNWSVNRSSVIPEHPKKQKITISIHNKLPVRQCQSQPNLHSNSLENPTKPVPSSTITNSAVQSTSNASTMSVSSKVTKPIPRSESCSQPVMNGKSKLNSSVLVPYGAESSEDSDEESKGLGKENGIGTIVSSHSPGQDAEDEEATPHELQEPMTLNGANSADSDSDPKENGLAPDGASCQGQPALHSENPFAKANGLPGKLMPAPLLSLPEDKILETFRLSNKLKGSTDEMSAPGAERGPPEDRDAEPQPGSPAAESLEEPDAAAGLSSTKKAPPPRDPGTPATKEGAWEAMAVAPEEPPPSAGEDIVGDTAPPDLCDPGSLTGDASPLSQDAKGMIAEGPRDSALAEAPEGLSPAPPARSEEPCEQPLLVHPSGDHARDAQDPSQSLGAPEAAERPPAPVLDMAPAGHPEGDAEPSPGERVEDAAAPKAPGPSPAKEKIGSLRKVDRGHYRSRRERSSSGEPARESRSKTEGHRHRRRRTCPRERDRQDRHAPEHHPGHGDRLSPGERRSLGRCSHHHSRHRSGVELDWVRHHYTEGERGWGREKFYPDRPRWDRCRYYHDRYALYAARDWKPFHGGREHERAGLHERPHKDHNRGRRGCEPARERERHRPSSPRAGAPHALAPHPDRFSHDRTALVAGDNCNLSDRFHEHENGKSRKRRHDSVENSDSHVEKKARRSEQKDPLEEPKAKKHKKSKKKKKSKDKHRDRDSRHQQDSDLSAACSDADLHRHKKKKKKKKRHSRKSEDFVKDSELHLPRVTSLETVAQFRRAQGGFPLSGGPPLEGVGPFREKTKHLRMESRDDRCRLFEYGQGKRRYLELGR
Method in brief: (§1)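 Fragment (200 µM) or vehicle was incubated for 3 h with triplicate HEK293T lysate samples of 495 µg, which were then treated with Biotin-Ahx-Ub-VS at 0.5 µM final for 1 h. Labelled DUBs were enriched on NeutrAvidin, digested with LysC and trypsin, and analysed by diaPASEF LC-MS/MS. Values are average log2 fragment/vehicle ratios from an unpaired t-test on global-median-normalised Spectronaut label-free quantities, using proteins with ≥2 unique peptides.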

USP46 = USP46 (UniProt P62068)
Method in brief: as §1

USP47 = target: T2, USP47 (UniProt Q96K76)
T2 sequence (whole entry): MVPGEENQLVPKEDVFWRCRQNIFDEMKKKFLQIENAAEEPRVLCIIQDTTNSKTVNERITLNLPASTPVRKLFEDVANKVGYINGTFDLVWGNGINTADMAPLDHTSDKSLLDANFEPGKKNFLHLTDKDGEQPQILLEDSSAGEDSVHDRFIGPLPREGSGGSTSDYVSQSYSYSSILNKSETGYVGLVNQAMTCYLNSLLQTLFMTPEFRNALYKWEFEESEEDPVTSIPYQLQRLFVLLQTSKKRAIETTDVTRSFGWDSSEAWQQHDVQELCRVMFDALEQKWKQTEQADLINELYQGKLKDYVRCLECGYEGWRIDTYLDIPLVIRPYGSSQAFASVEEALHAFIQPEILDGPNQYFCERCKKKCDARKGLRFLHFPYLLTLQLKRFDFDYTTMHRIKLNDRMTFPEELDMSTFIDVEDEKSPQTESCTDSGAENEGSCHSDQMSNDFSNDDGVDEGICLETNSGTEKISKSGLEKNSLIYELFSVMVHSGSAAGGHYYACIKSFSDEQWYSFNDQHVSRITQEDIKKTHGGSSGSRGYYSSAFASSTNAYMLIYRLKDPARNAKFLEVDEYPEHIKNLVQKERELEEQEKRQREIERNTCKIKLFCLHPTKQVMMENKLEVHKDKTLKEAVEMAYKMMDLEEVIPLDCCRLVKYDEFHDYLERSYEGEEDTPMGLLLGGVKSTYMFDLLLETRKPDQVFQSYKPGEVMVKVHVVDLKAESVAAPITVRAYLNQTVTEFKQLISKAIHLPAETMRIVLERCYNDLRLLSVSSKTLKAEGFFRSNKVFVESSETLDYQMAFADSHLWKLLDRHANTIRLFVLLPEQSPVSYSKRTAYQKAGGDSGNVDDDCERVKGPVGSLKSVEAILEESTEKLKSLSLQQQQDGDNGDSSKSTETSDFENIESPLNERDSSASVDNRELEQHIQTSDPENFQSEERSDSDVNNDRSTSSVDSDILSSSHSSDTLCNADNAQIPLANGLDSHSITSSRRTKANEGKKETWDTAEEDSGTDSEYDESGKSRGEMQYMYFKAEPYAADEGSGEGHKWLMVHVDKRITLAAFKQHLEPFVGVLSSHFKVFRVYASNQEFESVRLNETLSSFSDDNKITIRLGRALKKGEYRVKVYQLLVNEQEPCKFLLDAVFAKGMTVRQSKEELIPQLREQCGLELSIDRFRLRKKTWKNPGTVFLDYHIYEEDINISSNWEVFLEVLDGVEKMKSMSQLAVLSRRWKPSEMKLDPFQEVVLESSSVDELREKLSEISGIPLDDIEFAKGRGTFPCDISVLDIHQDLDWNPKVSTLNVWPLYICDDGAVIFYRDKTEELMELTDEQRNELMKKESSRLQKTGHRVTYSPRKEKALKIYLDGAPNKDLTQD
Method in brief: as §1

USP48 = target: T3, USP48 (UniProt Q86UV5)
T3 sequence (whole entry): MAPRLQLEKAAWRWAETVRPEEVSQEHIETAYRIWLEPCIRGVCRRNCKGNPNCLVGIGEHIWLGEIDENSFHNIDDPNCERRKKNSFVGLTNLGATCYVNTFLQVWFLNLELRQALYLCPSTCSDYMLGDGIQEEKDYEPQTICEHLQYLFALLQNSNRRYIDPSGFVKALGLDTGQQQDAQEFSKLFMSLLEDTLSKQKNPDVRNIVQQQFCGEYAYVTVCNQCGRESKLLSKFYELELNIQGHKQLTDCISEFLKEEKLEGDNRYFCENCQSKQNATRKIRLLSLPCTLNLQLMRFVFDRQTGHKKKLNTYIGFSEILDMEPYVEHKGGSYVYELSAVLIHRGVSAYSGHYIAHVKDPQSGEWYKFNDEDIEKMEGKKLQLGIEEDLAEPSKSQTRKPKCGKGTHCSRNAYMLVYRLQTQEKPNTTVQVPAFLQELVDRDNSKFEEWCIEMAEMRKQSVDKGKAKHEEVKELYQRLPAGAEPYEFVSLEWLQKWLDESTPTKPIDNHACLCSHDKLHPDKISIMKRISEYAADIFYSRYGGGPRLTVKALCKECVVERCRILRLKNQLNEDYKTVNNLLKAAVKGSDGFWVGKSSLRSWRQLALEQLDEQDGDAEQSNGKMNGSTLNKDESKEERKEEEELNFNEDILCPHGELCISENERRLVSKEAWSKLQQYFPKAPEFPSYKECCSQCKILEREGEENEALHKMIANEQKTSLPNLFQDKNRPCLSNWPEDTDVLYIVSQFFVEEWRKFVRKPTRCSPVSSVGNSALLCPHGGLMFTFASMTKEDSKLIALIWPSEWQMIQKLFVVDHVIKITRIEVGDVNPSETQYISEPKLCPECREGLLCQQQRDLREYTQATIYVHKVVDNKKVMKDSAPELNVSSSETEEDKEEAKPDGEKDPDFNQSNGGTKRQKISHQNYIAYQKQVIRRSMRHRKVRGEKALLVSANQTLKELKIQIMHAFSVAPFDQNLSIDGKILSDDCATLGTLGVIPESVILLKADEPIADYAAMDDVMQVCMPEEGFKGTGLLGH
Method in brief: as §1

USP5 = target: T4, USP5 (UniProt P45974)
T4 sequence (whole entry): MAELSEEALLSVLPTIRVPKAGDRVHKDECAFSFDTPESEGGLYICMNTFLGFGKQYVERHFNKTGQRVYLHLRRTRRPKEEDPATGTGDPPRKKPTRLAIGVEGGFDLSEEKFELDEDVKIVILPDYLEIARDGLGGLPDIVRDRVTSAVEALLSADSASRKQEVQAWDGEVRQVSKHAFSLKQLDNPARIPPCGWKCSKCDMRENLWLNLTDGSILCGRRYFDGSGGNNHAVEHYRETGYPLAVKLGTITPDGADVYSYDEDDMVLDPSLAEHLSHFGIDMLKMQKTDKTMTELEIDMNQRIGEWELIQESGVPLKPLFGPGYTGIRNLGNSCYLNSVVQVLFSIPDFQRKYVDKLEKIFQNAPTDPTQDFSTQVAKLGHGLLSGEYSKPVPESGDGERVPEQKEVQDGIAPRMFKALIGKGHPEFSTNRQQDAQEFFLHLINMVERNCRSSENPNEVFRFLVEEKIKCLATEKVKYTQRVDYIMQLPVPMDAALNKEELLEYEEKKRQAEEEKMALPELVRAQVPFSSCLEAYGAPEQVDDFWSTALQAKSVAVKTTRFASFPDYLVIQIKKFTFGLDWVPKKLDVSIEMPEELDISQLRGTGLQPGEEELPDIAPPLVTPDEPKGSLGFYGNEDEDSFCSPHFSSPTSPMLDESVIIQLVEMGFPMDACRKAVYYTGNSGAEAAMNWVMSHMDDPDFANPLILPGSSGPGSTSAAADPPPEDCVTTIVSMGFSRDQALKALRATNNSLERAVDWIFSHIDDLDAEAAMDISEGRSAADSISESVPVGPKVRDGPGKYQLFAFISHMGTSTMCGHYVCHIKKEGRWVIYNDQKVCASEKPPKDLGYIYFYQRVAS
Method in brief: as §1

USP54 = USP54 (UniProt Q70EL1)
Method in brief: as §1

USP7 = USP7 (UniProt Q93009)
Method in brief: as §1

USP8 = target: T5, USP8 (UniProt P40818)
T5 sequence (whole entry): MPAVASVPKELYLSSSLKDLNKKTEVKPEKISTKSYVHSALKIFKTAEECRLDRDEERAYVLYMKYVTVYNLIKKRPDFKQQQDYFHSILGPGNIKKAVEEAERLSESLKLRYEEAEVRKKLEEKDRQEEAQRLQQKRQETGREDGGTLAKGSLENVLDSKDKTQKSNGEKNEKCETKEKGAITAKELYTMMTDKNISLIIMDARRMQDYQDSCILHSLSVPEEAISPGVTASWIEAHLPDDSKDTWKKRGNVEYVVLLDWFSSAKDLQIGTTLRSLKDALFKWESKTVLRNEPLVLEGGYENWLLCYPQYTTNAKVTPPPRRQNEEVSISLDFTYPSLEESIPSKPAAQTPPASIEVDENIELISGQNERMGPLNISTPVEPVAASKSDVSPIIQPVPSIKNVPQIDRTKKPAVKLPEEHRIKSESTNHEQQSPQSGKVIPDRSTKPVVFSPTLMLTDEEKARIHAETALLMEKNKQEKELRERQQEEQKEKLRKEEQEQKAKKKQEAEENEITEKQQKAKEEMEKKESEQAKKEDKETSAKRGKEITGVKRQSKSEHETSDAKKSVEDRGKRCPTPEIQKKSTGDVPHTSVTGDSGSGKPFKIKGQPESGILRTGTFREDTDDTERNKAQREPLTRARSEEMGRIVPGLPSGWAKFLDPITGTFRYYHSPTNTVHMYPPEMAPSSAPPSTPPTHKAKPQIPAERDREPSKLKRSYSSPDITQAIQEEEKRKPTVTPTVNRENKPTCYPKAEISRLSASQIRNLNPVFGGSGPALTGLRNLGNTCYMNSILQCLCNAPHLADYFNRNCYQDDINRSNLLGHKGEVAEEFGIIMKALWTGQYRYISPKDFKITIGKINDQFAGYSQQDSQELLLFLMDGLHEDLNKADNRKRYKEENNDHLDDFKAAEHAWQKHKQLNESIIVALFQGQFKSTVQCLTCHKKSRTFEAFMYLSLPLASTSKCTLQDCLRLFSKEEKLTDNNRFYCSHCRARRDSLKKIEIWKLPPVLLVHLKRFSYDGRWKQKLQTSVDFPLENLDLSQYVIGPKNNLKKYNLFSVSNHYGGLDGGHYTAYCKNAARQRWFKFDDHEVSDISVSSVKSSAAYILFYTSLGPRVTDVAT
Method in brief: as §1

USP9X = USP9X (UniProt Q93008)
Method in brief: as §1

UniProt O00487 = target: UniProt O00487
Method in brief: as §1

Measured: log2 ratio of Biotin-Ahx-Ub-VS probe labelling

USP7, sequence (Q93009 whole entry, looked up): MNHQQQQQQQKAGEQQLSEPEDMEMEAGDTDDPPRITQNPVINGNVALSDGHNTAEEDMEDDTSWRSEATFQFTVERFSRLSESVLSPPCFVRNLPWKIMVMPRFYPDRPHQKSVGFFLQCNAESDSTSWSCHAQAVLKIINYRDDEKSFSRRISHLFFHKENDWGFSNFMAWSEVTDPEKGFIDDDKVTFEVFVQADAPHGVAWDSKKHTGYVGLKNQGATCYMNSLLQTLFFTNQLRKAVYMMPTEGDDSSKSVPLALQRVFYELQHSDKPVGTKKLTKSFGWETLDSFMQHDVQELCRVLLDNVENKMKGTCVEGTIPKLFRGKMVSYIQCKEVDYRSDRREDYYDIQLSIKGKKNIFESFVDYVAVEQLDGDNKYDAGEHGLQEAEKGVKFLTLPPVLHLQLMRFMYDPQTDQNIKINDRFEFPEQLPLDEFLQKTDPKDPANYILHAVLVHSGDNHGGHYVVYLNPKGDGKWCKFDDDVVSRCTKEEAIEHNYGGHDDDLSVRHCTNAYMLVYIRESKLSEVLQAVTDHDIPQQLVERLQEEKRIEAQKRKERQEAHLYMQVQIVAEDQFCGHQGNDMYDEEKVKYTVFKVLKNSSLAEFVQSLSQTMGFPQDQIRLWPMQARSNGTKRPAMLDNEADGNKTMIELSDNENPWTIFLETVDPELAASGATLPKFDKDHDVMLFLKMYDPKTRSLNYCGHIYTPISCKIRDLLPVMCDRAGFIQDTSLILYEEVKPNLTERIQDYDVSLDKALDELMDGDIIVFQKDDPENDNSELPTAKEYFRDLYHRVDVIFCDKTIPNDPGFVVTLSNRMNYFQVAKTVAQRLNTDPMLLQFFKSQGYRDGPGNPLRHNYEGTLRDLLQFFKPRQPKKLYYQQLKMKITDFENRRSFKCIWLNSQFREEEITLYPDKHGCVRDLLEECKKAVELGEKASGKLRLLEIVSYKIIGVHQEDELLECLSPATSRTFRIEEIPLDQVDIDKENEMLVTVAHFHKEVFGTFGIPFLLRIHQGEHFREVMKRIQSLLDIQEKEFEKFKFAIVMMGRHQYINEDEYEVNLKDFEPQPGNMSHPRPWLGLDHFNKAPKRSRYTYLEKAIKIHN
UniProt O00487, sequence (O00487 whole entry): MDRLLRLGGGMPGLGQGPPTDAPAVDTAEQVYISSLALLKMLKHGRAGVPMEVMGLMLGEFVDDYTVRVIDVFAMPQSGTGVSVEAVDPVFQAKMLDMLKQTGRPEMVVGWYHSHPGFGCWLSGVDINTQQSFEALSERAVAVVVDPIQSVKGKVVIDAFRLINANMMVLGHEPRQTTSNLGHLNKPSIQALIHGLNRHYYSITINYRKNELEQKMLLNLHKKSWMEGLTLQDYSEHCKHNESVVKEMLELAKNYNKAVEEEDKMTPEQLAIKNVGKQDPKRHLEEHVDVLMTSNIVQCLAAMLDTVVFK
USP9X, sequence (Q93008 whole entry): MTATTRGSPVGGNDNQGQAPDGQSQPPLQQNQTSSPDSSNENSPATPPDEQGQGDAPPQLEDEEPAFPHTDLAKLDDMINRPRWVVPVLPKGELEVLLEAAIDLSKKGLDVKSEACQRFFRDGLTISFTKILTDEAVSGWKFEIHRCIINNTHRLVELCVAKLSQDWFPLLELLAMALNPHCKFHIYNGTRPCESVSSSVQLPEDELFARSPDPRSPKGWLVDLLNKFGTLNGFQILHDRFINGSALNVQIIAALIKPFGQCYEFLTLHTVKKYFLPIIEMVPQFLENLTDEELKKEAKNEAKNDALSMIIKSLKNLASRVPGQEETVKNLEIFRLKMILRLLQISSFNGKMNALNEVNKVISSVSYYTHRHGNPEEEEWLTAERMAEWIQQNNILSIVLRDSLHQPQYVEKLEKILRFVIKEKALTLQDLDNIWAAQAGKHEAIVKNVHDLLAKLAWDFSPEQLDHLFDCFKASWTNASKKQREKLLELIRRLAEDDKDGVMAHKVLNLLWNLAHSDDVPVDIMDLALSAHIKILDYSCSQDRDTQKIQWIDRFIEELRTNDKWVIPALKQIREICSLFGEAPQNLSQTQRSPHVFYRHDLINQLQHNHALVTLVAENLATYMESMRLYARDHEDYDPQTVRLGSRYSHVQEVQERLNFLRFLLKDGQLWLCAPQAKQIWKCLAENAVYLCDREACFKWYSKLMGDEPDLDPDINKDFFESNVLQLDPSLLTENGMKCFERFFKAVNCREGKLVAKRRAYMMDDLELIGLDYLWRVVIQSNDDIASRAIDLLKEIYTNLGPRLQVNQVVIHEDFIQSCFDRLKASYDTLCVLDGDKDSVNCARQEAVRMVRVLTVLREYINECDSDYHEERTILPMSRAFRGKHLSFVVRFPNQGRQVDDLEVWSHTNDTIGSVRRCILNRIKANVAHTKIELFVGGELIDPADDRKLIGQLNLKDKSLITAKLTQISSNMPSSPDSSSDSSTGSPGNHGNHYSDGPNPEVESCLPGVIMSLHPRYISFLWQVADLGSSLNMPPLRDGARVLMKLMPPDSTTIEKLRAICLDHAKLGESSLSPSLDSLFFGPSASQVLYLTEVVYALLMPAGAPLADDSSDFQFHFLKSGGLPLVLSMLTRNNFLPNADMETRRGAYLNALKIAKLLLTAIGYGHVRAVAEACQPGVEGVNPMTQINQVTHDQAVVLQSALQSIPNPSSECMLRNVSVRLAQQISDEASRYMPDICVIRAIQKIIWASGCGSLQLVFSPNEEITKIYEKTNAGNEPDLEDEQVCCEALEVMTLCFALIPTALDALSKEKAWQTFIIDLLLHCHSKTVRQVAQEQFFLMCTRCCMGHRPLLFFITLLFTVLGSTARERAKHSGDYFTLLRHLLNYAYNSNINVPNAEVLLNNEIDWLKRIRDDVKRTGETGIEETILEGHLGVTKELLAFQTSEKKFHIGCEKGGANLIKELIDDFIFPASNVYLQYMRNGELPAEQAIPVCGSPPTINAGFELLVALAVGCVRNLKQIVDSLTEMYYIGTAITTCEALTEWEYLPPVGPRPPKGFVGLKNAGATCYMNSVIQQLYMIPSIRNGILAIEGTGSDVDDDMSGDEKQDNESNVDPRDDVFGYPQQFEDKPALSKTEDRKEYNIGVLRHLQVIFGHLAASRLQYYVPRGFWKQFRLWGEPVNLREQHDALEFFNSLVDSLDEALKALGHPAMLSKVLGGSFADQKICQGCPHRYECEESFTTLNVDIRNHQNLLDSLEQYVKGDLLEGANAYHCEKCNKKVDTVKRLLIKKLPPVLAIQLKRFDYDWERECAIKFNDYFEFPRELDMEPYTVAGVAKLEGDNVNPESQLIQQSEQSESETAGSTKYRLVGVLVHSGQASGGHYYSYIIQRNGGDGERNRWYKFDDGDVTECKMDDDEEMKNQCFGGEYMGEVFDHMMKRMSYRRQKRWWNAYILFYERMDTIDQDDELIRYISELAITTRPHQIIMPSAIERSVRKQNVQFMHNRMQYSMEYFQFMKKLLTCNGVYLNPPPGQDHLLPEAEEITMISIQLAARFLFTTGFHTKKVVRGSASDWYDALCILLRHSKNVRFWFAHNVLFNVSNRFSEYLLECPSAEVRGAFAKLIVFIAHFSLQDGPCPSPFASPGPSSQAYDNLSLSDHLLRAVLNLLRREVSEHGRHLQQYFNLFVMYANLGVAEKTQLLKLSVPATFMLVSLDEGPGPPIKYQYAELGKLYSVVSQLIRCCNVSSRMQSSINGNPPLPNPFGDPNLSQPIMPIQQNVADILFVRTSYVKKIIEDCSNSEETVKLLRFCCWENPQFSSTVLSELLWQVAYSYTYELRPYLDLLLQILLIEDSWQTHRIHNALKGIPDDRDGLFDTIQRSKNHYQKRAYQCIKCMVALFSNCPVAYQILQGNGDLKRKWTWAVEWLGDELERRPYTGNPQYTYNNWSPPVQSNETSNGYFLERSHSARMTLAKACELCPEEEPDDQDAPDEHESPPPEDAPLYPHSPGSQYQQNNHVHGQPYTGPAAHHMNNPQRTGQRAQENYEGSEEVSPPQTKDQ
USP46, sequence (P62068 whole entry): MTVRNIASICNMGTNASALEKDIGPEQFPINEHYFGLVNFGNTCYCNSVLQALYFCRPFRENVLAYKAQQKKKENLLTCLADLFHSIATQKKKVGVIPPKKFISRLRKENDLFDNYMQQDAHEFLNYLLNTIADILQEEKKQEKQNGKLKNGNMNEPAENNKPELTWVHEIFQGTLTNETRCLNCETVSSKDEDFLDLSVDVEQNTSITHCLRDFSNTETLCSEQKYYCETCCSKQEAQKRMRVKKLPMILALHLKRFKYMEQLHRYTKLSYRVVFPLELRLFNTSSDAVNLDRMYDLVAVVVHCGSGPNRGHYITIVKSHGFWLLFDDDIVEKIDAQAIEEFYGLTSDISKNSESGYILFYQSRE

Cc1cccc(N(CCC#N)C(=O)CCl)c1C
inactive: USP42 0.0225 | USP46 0.0197 | USP47 -0.354 | USP48 -0.0383 | USP5 0.289 | USP54 0.431 | USP7 -0.47 | USP8 0.0891 | USP9X 0.0273 | UniProt O00487 0.0621
